Data: the supplement of paper PMC10849652
The full data set covers some 8,800 targets. This sample favours those with a hit. About 0.5% of all pairs of compound and target were hits. Unmarked numbers belong to inactive results.

Columns and labels:
Assay in all cases: log2 fold change, soluble protein after heating vs DMSO (PISA); higher = thermal stabilisation; K562 lysate, 10 uM; active = over 0.2 and 3.5 SD of the protein, either way, in both replicates (recomputed)
erlotinib = compound: C#Cc1cccc(Nc2ncnc3cc(OCCOC)c(OCCOC)cc23)c1 [erlotinib]
Outline: (§1)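 Values give the log-two fold change in thermal stability against solvent controls, from duplicates. Crude K562 extract at 1 mg/mL protein, made by dounce homogenisation in PBS pH 7.4 with 1 mM MgCl2, was treated with 10 μM compound for 30 min. After 3 min heating across 48°C-58°C, aliquots were pooled, adjusted to 0.5% NP-40 at 4°C and centrifuged at 21,000xg for 90 min. The supernatant was measured by TMTpro 16plex LC-MS/MS with channel sums equalised.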

[1] = compound: C/C(=N\NC(=O)C1=CC(=CC=C1)S(=O)(=O)N2CCOCC2)/C3=C(C=CC(=C3)Cl)O
Outline: as §1

[2] = compound: C1=CC(=CC=C1C2=NC3=C(N2)C=C(C=C3)C(=O)N)OC4=CC=C(C=C4)Cl
Outline: as §1

[3] = compound: C1=CC2=C(C=CC(=C2)/C=C\3/C(=O)NC(=NCC4=CC=CS4)S3)N=C1
Outline: as §1

[4] = compound: C1=CC2=NC=CN=C2C=C1/C=C/3\C(=O)NC(=O)S3
Outline: as §1

[5] = compound: C1=CC=C(C=C1)C2=NC(=C(N2)C3=CC=NC=C3)C4=CC(=C(C=C4)Cl)O
Outline: as §1

[6] = compound: C1=CC=C2C(=C1)C3=NNC4=CC=CC(=C43)C2=O
Outline: as §1

[7] = compound: C1CCN(C1)C(=O)NC2=CC=CC(=C2)NC3=NC=C(C(=N3)NCCC4=CN=CN4)Br
Outline: as §1

[8] = compound: C1CN(CCC1(CC2=CC=C(C=C2)Cl)N)C3=NC=NC4=C3C=CN4
Outline: as §1

IRAK-1-4 Inhibitor I = compound: C1COCCN1CCN2C3=CC=CC=C3N=C2NC(=O)C4=CC(=CC=C4)[N+](=O)[O-] [IRAK-1-4 Inhibitor I]
Outline: as §1

Sequence of UniProt Q8TCD6 (Q8TCD6 whole entry, looked up): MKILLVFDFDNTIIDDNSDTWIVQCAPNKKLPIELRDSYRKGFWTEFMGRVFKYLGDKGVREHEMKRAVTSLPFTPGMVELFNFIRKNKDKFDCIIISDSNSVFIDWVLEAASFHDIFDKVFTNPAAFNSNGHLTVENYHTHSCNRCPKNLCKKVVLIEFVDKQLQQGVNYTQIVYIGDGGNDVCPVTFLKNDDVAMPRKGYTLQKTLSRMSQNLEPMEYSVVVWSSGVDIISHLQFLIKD
Sequence of UniProt O00459 (O00459 whole entry, looked up): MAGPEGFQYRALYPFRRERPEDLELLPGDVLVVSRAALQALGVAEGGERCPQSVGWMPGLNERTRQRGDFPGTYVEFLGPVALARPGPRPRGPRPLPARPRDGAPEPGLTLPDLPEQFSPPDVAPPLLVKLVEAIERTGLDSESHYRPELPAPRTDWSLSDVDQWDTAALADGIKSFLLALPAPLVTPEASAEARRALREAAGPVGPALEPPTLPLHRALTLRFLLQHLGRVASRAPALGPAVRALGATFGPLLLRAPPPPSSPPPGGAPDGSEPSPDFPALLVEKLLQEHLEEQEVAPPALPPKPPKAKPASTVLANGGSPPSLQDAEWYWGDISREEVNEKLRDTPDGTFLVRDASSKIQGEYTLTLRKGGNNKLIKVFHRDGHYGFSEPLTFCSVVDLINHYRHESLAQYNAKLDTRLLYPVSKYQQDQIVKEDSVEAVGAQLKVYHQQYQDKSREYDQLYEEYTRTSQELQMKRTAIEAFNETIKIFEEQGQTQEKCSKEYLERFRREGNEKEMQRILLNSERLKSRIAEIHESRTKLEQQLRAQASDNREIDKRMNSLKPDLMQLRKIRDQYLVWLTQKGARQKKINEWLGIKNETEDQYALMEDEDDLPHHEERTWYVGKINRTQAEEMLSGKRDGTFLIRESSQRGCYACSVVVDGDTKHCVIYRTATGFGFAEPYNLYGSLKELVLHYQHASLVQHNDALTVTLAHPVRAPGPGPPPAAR
Sequence of UniProt O15067 (O15067 whole entry, looked up): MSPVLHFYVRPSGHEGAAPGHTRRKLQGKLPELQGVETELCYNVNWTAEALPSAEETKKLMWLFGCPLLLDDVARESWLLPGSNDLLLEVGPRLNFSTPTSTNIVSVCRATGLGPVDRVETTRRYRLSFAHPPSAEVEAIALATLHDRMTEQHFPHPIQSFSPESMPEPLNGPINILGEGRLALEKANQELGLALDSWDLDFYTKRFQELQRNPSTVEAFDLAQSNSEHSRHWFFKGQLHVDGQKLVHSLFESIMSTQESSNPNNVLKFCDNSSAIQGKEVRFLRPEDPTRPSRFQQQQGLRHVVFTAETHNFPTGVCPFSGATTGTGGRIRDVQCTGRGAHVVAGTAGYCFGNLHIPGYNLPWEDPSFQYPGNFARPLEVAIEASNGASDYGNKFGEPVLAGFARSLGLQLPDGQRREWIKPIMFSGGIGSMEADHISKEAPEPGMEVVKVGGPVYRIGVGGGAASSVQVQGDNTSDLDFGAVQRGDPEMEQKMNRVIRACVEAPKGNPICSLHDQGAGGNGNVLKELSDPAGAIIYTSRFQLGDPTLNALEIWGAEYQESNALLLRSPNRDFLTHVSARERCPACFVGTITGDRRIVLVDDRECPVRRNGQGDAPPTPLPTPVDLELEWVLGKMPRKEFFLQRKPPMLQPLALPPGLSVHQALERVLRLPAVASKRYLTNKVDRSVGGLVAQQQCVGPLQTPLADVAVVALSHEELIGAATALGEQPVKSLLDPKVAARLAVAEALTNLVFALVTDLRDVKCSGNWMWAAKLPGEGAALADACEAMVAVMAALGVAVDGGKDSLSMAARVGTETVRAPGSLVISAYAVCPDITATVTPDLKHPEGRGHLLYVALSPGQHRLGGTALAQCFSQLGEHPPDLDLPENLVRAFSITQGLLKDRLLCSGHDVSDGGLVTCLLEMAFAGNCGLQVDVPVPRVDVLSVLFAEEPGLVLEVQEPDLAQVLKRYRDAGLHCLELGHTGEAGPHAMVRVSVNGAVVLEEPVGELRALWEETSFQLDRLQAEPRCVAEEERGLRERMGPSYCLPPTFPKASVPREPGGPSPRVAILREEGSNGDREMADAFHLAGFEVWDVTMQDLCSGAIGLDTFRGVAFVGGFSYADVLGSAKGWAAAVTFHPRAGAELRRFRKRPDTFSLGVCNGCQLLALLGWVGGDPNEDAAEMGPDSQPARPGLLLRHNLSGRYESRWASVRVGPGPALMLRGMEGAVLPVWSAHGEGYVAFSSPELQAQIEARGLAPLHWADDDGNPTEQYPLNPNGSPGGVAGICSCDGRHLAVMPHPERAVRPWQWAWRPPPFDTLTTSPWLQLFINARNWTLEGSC
Sequence of UniProt O00264 (O00264 whole entry, looked up): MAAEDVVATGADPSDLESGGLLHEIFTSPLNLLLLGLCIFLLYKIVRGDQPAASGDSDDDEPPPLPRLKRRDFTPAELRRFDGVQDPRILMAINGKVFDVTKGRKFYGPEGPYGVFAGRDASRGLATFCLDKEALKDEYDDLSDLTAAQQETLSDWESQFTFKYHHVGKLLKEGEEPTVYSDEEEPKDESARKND
Sequence of UniProt O43663 (O43663 whole entry, looked up): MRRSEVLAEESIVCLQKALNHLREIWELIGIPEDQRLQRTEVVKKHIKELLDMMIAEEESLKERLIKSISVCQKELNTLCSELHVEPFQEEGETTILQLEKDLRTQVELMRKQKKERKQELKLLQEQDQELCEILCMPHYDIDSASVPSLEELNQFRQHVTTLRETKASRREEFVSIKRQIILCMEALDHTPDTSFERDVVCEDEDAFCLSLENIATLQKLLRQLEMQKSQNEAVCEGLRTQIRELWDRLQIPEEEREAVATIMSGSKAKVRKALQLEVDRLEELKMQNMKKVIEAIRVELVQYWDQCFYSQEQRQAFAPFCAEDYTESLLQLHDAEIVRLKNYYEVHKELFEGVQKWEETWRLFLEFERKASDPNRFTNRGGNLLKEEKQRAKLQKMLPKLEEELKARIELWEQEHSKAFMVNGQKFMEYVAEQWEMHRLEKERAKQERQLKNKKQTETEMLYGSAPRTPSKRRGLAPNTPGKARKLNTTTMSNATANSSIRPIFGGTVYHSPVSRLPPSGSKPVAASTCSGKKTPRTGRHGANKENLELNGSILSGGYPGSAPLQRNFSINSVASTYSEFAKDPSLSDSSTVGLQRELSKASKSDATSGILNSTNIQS
Sequence of UniProt P28340 (P28340 whole entry, looked up): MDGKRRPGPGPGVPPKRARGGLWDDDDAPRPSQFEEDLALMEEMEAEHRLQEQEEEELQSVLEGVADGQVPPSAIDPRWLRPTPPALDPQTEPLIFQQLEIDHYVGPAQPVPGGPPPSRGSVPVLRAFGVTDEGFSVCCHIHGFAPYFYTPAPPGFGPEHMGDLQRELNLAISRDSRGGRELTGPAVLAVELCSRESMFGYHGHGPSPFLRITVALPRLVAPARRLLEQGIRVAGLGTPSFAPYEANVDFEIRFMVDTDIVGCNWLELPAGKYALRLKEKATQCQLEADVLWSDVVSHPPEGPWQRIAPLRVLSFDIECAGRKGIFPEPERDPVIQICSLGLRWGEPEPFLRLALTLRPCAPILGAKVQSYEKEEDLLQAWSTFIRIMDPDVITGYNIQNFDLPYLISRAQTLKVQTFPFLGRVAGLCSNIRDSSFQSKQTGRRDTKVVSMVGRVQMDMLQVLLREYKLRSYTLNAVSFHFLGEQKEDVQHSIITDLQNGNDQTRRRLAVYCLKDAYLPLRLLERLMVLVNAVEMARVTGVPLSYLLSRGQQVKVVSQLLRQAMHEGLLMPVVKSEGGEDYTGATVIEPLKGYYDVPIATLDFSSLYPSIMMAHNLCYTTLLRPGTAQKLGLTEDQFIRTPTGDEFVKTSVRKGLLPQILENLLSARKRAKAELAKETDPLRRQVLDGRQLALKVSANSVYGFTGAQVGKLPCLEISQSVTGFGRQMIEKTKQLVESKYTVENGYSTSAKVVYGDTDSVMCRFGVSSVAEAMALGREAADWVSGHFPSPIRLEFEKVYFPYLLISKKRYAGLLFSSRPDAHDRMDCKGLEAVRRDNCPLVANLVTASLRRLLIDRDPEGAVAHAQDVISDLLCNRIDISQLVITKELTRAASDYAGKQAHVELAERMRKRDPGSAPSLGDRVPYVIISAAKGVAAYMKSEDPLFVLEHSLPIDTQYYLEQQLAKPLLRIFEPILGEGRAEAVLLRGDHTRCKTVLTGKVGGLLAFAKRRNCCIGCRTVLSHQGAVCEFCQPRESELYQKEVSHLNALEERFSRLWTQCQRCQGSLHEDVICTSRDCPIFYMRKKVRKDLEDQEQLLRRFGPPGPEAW
Sequence of UniProt Q8TBX8 (Q8TBX8 whole entry, looked up): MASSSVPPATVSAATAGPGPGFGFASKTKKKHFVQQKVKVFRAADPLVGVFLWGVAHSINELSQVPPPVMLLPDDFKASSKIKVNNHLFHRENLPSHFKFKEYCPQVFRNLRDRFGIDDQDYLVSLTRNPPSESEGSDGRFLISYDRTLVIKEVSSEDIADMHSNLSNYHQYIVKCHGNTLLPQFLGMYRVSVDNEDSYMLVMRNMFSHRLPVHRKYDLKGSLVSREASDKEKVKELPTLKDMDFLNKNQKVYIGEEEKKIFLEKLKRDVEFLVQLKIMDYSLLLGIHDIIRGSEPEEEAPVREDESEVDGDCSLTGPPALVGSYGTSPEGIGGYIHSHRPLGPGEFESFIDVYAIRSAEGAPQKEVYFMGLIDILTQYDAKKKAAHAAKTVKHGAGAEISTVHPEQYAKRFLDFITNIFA
Sequence of UniProt P28065 (P28065 whole entry, looked up): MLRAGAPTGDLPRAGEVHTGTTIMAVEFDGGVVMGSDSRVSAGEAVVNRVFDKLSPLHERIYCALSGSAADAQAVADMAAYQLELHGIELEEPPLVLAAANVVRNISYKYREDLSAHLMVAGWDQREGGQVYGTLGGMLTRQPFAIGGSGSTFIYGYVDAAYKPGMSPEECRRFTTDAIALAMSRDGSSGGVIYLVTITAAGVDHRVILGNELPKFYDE
Sequence of UniProt Q9UHV9 (Q9UHV9 whole entry, looked up): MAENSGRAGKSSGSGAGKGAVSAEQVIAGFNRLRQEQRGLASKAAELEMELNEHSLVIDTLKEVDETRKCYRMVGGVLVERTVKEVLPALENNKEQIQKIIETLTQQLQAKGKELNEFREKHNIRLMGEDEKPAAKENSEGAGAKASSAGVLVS

| Target | log2 fold change (erlotinib) | log2 fold change [1] | log2 fold change [2] | log2 fold change [3] | log2 fold change [4] | log2 fold change [5] | log2 fold change [6] | log2 fold change [7] | log2 fold change [8] | log2 fold change (IRAK-1-4 Inhibitor I) |
| --- | --- | --- | --- | --- | --- | --- | --- | --- | --- | --- |
| PCLAF (UniProt Q15004) | 0 | -0.026 | 0.057 | -0.006 | -0.059 | -0.015 | 0.012 | 0.037 | -0.052 | 0.016 |
| PICALM (UniProt Q13492) | -0.019 | -0.035 | 0.02 | -0.021 | 0.01 | -0.06 | -0.014 | -0.016 | 0.001 | 0.026 |
| POLR2M (UniProt P0CAP2) | 0.075 | -0.053 | 0.014 | 0.034 | -0.013 | 0.027 | -0.045 | -0.182 | -0.002 | 0.026 |
| PHOSPHO2 (UniProt Q8TCD6) | -0.018 | -0.225 | 0.046 | -0.032 | -0.027 | -0.002 | 0.072 | 0.224 | -0.16 | -0.014 |
| PPP2R3C (UniProt Q969Q6) | -0.061 | -0.009 | -0.126 | -0.025 | -0.019 | 0.033 | -0.032 | -0.023 | -0.035 | -0.018 |
| PRKACB isoform 2 (UniProt P22694) | -0.033 | -0.03 | -0.03 | 0.04 | -0.028 | -0.019 | 0.129 | 0.352 (active) | 0.354 (active) | 0.009 |
| PIP4K2C (UniProt Q8TBX8) | 0.104 | -0.289 | 0.033 | 0.004 | 0.496 (active) | 0.137 | 0.127 | 0.231 | -0.055 | -0.005 |
| PGRMC1 (UniProt O00264) | -0.032 | -0.378 | 0.025 | -0.029 | 0.003 | 0.018 | -0.004 | 0.008 | 0.013 | -0.005 |
| PRC1 (UniProt O43663) | 0.026 | 0.027 | 0.013 | -0.026 | -0.004 | 0.059 | -0.054 | -0.011 | 0.126 | 0.008 |
| PHACTR4 isoform 2 (UniProt Q8IZ21) | 0.003 | -0.02 | 0.012 | -0.004 | -0.021 | 0.021 | 0.013 | -0.017 | 0.052 | 0.011 |
| PFAS (UniProt O15067) | 0.014 | 0.03 | 0.006 | 0.015 | 0.011 | -0.017 | -0.018 | -0.026 | 0.001 | -0.006 |
| POLR2F (UniProt P61218) | -0.05 | -0.272 | 0.069 | -0.091 | 0.033 | 0.076 | 0.01 | 0.101 | 0.019 | -0.052 |
| PRKCD (UniProt Q05655) | -0.041 | 0.016 | -0.035 | -0.047 | -0.01 | 0.006 | -0.023 | -0.069 | 0.019 | 0.013 |
| PDXDC1 (UniProt Q6P996) | -0.012 | 0.008 | -0.095 | 0.034 | 0.013 | -0.005 | 0.024 | -0.011 | -0.024 | -0.006 |
| POLD1 (UniProt P28340) | 0.016 | -0.05 | 0.013 | 0.008 | -0.008 | 0.015 | -0.029 | -0.006 | 0.007 | -0.01 |
| PTGS1 isoform 6 (UniProt P23219) | -0.044 | 0.118 | 0.033 | -0.105 | -0.005 | 0.086 | -0.03 | 0.008 | -0.025 | 0.061 |
| PTS (UniProt Q03393) | -0.018 | -0.112 | -0.018 | 0.034 | 0.001 | 0.074 | -0.023 | -0.069 | 0.002 | 0.028 |
| PLEKHO2 (UniProt Q8TD55) | 0.188 | 0.008 | -0.023 | 0.106 | -0.06 | 0.184 | -0.014 | -0.075 | 0.186 | -0.004 |
| PRMT5 (UniProt O14744) | 0.002 | 0 | 0.032 | 0.006 | 0.007 | 0.017 | 0.017 | 0.012 | 0.019 | 0.003 |
| POLR2B (UniProt P30876) | 0.031 | 0.019 | -0.014 | 0.012 | -0.016 | -0.008 | -0.024 | 0.002 | -0.004 | -0.007 |
| PPP4R2 (UniProt Q9NY27) | 0.004 | -0.007 | 0.025 | 0.063 | -0.029 | -0.02 | 0.013 | 0.004 | 0.004 | 0.012 |
| PIK3R2 (UniProt O00459) | -0.022 | -0.02 | -0.008 | 0.097 | 0.251 | -0.09 | 0.047 | 0.068 | -0.059 | -0.01 |
| PI4K2A (UniProt Q9BTU6) | -0.013 | -0.005 | -0.041 | 0.021 | -0.003 | 0.02 | 0.063 | 0.002 | 0.058 | 0.003 |
| PREP (UniProt P48147) | 0.026 | -0.016 | 0.028 | -0.007 | -0.002 | 0.002 | -0.002 | -0.024 | 0.014 | -0.007 |
| POMP (UniProt Q9Y244) | 0.058 | -0.022 | -0.001 | 0.05 | -0.003 | -0.024 | -0.08 | -0.099 | 0.048 | -0.023 |
| PUM1 isoform 3 (UniProt Q14671) | -0.025 | 0.051 | 0.06 | -0.028 | 0.02 | -0.052 | -0.033 | 0.01 | 0.013 | 0.011 |
| PFDN2 (UniProt Q9UHV9) | -0.055 | -0.003 | -0.038 | 0.006 | 0 | -0.027 | 0.071 | 0.043 | -0.026 | -0.015 |
| PPOX (UniProt P50336) | -0.044 | 0.532 (active) | 0 | -0.015 | -0.04 | 0.025 | 0.014 | 0 | -0.041 | -0.016 |
| PTPN6 isoform 4 (UniProt P29350) | 0.054 | 0.097 | -0.03 | -0.05 | 0.047 | 0.04 | 0.033 | -0.078 | -0.224 | -0.073 |
| PSMB9 (UniProt P28065) | 0.02 | -0.112 | 0.008 | -0.062 | -0.08 | -0.061 | 0.033 | -0.084 | 0.084 | -0.048 |
